From PubChem BioAssay
Values without a mark were called inactive.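 The calls were made as follows: active = viability loss from added drug above about 55%, and viability with drug at most 40%, in both replicates (limit read from the data, passing the limit was not always enough); inconclusive = both conditions met in only one replicate; inactive = neither replicate meets both conditions.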

Experiment: MRP1 drug-resistance reversers in H69AR cells – cell-based, doxorubicin co-treatment, pilot screen (AID 601)
Settings: H69AR cells + 2 uM doxorubicin, CellTiter-Glo, 72 h; at 10 µM; hits give high values

| SMILES | differential viability (reversal) |
| --- | --- |
| COC(=O)c1cc(-c2c(C)nn(-c3ccccc3)c2C)n[nH]1 | -2.79% |
| CCN(CC)CCNC(=O)C1CCN(S(=O)(=O)N2CCCCC2)CC1 | 0.23% |
| COc1ccc(-c2noc(CCC(=O)Nc3nc4ccccc4s3)n2)cc1 | -3.04% |
| Nc1nc(SCCOc2ccccc2)n[nH]1 | 6.12% |
| COc1cc(OC)cc(-c2nc(N)n[nH]2)c1 | 5.86% |
| O=c1ccn(Cc2ccccc2Cl)cc1 | 9.77% |
| O=C(NC12CC3CC(CC(C3)C1)C2)N1CCN(C(=O)C2CCCO2)CC1 (stereo unspecified) | 11.2% |
| O=C(C1CC2CCC1C2)N1CCN(Cc2ccc3c(c2)OCO3)CC1 (stereo unspecified) | 13.9% |
| O=C(O)c1cccn2c(=O)c3ccccc3nc12 | 4.45% |
| COc1cc2c(cc1NCc1ccccn1)oc1ccccc12 | -10.3% |
| CCCCCCn1c(CN2CCN(Cc3ccccc3)CC2)nc2c1c(=O)n(C)c(=O)n2C | 38.8% |
| Cc1cccc2cc(C(c3nnnn3C(C)(C)C)N3CCN(C(=O)c4ccco4)CC3)c(=O)[nH]c12 (stereo unspecified) | -3.69% |
| Cc1ccc(Cn2ccc(NC(=O)c3noc4c3CCCC4)n2)cc1 | 23.6% |
| CCOC(=O)CC(=O)c1cc(OC)c(OC)c(OC)c1 | 11.3% |
| CCOc1ccc(C2/C(=C(/O)c3ccccc3)C(=O)C(=O)N2CCCN(C)C)cc1OC (stereo unspecified) | 7.23% |
| Cn1c(=O)c(=O)n(C)c2cc(S(=O)(=O)N3CCN(c4cccc(C(F)(F)F)c4)CC3)ccc21 | -1% |
